An excerpt weighted towards active compounds, which were near 1.6% of everything screened.
KCNQ2 inh = rat KCNQ2 potassium channel inhibitors, primary screen, cell-based, CHO-K1, FluxOR thallium flux, B-score. Potassium voltage-gated channel subfamily KQT member 2 (Rattus norvegicus), O88943. 20 min; active compounds read low. B-score at 10 µM. actives 1.1% (n = 310,000);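 active = fluorescence ratio B-score at most minus 3 library SDs, with starting brightness B-score within 2 library SDs, cut at about -5.5 in these data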
KCNQ2 enhance = potentiators of rat KCNQ2 potassium channel. Potassium voltage-gated channel subfamily KQT member 2 (Rattus norvegicus), O88943. CHO-K1 KCNQ2, FluxOR thallium flux fluorescence; active compounds read high. B-score at 10 µM. actives 0.54% (n = 310,000). AID 2239, 2010;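 active = fluorescence ratio B-score at least 3 SD of library B-scores, with initial fluorescence B-score within 3 of them, cut at about 5.3 in these data; same plate scores as AID 2156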;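 also: B-score of peak minus minimum over baseline fluorescence ratio after K+ and Tl+ stimulus; positive B-score means potentiation of KCNQ2 with more thallium influx and brighter signal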
* = called active by the depositor; i = inactive; nt = no result shown.

SMILES	KCNQ2 inh	KCNQ2 enhance
COc1cccc(-c2nn(-c3ccc(C)cc3)cc2C(=O)N2CCc3cc(OC)c(OC)cc3C2)c1	-6.2*	-6.2
Cn1cc(CC(=O)NC2CCCCC2)c2ccccc21	i	5.4*
O=c1c2c3nc4ccccc4nc3n(/N=C/c3ccco3)c2ncn1CCC1=CCCCC1	-6.6*	-6.6
CCCn1ncc(CN2CCC(C(=O)Nc3cccc(-c4cccc(F)c4)c3)CC2)c1C	i	nt
COc1ccccc1NC(=O)c1cc2c(s1)-c1ccccc1S(=O)(=O)C2	i	0.02
O=C(NC(Cc1ccccc1)C(=O)N1CCc2ccccc2C1)c1ccccc1 (centres undefined)	-6.3*	-6.3
CC12CCC(C(=Nc3ccc(N=C4C(=O)C5(C)CCC4C5(C)C)cc3)C1=O)C2(C)C	i	nt
Cc1nc(-c2nnc(SCC(=O)Nc3ccc(C(F)(F)F)cc3)n2C)cs1	i	nt
CCOc1ccccc1C(=O)NC1CCNCC1	i	0.2
Cc1cccc(/C=C2\Sc3ccc(C(=O)N4CCCCC4)cc3N(C)C2=O)c1	i	nt
COc1cccc(/C=N/NC(=O)c2c(-c3ccccc3)noc2C)c1OC	-7.3*	-7.3
O=[N+]([O-])c1cc(C(F)(F)F)ccc1Sc1ccc2ccccc2n1	i	nt
CCn1c(=O)c(=O)[nH]c2c(=O)oc3ccc(S(=O)(=O)Nc4ccccc4)cc3c21	i	nt
Cc1ccccc1C(=O)NNC(=O)C1CCN(C(=O)Nc2ccccc2)CC1	i	nt
Cc1cc(-c2nnc(CCC(=O)N(C)C(C)c3cccs3)o2)no1 (centres undefined)	i	nt
O=C(c1ccc(COc2ccccc2Cl)o1)N1CCN(c2ccccc2)CC1	-6*	-6
CCOC(=O)CNC(=O)c1ccc(Br)s1	i	nt
Clc1ccc(-n2cc(COCc3ccccc3)nn2)cc1	i	nt
COCCCNC(=O)c1cn(CC(C)C)c(=O)c2c1c1ccccc1n2C	i	0.05
CCOc1ccc2[nH]cc(-c3csc(N)n3)c2c1	i	0.2
CN(C)c1ncc(C2=C(Cl)C(=O)C(N3CCCC3)=C(Cl)C2=O)s1	-8.6*	-8.6
Cc1ccc2cccc(NC3OC(=O)c4ccccc43)c2n1 (centres undefined)	i	1.1
COc1ccc(CN2CCN(Cc3cccc(Oc4ccccc4)c3)CC2)c(OC)c1OC	-7.5*	-7.5
Cc1cc(C(=O)CSc2nc3ccccc3o2)c(C)n1CC1CCCO1 (centres undefined)	i	0.77
O=C(NCCOC12CC3CC(CC(C3)C1)C2)c1cccc(Br)c1	-7.2*	-7.2
SMILES	KCNQ2 inh	KCNQ2 enhance
CCN(Cc1ccccc1)C(=O)c1cc(-c2ccc(OC)c(OC)c2)nc2ccccc12	-6.4*	-6.4
CC1=C(C(=O)OC2CCCCC2)C(c2cccc([N+](=O)[O-])c2)NC(=O)N1 (centres undefined)	i	1.7
CCc1cc2c(=O)[nH]c(-c3ccccn3)nc2s1	i	11*
COc1cccc(-c2ccc(NC(=O)C3CCCN(Cc4cnc(C)n4C)C3)cc2)c1 (centres undefined)	i	nt
CC(C)(C)OC(=O)C(C)(C)O/N=C(\C(=O)O)c1csc(N)n1	i	nt
COc1cc(NS(=O)(=O)c2c(C)oc3c(F)c(F)c(F)c(F)c23)cc(OC)c1OC	-6.7*	-6.7
COc1ccc2c(C)cc3nncn3c2c1	i	1.4
C=C(C)COc1ccc(-c2nc(N)nc(C)c2-c2ccc(OC)cc2)c(O)c1	i	nt
COC(=O)c1cn(NC(=O)Cc2ccc(Cl)c(Cl)c2)c(=O)c2ccccc12	i	30*
CN(C(=O)c1nn(C)c2c1CSc1ccccc1-2)c1ccc(F)cc1	-6.5*	-6.5
Cc1cccc(NC(=O)[C@H](Cc2c[nH]c3ccccc23)NC(=O)[C@@H]2Cc3ccccc3CN2)c1	-6.5*	-6.5
CCOc1ccc(C(C)=O)cc1CSC(=N)N	i	0.92
O=C(Cn1cc(C(F)(F)F)cc(Cl)c1=O)NCc1ccccc1	i	1.5
COc1ccc(C)cc1Nc1n[n+](-c2ccccc2)c(-c2ccc(N(C)C)cc2)s1	-5.7*	-5.7
CCN(CC)C(=O)/C(=C\c1ccc(Br)cc1)NC(=O)c1ccccc1OC	-7.2*	-7.2
CN(C)/C=C1/N=C(c2ccccc2)OC1=O	i	1.4
O=C(CN(C(=O)c1csnn1)c1ccc(F)c(Cl)c1)NCc1ccc2c(c1)OCO2	i	0.49
COc1cccc(N(CC(=O)NCCSCc2ccc(Cl)cc2)S(C)(=O)=O)c1	i	nt
Fc1ccc(-n2cc(-c3ccccc3)c3c(NN4CCOCC4)ncnc32)cc1	i	0.01
CC1CCN(Cc2c(C(=O)N3CCc4ccccc4C3)nc3ccc(Cl)cn23)CC1	-5.8*	-5.8
Cc1cc2c(c(=O)o1)C(c1ccc([N+](=O)[O-])o1)C(C#N)=C(N)O2 (centres undefined)	i	7.7*
OC(c1ccccc1)(c1ccc(F)cc1)C(c1ccccc1)N1CCOCC1 (centres undefined)	-5.7*	-5.7
Cc1cc2c(c(=O)o1)C(C13C=CC(CC1)C3)C(C#N)=C(N)O2 (centres undefined)	i	0.28
Cc1ccc(C(=O)NCc2ccccn2)cc1NC1=NC2CS(=O)(=O)CC2S1 (centres undefined)	i	1.6
Cc1ccccc1-n1nc2c(c1NC(=O)c1ccc(Br)o1)CSC2	-5.9*	-5.9
SMILES	KCNQ2 inh	KCNQ2 enhance
O=c1[nH]cc(N=Cc2cc([N+](=O)[O-])ccc2O)c(=O)[nH]1	i	nt
Cn1c(NCc2c(O)ccc3ccccc23)nc2ccccc21	i	nt
O=C(O)c1ccc(NNC(=S)Nc2cc(C(F)(F)F)ccc2Cl)cc1	i	nt
c1ccc(Nc2scc(-c3ccccc3)[n+]2Cc2ccco2)cc1	-6.4*	-6.4
CCCc1ccc(S(=O)(=O)N2CCN(Cc3ccco3)CC2)cc1	-5.9*	-5.9
COc1cc(CNCCO)cc(Cl)c1OCc1ccccc1Cl	i	nt
CCc1nc(SCC(=O)N2CCOCC2)c2c(=O)n(C)c(=O)n(C)c2n1	i	2
CC(C)c1nnc(NC(=O)c2cccc(NC(=O)C(F)(F)F)c2)s1	-5.9*	-5.9
CC(=O)C(Cc1ccccc1)NC(=O)CN1CCc2ccccc2C1 (centres undefined)	i	nt
CC(C)=NOc1nc(N2CCOCC2)nc(N2CCOCC2)n1	i	0.22
COC(=O)C(CC(=O)c1ccc(Br)cc1)n1ccnc1 (centres undefined)	-6.2*	-6.2
CC(Oc1ccccc1)C(=O)N1CCN=C1SCc1ccc(F)cc1 (centres undefined)	i	nt
CCCCN(CCCC)C(=S)NC(=O)c1ccccc1Cl	i	19*
O=C(Nc1ccccc1)C1CC2CCC1C2 (centres undefined)	i	3.5
CN(C)c1nc(N)ncc1-c1ccc(Oc2ccccc2)cc1	i	1.3
Cn1c(CSc2ccccc2)c(C#N)c2ccccc21	i	0.32
COc1cc(-n2c(=O)c3ccccc3n(Cc3cc(=O)n4ccccc4n3)c2=O)cc(OC)c1OC	i	0.02
O=C(COc1ccc2c3c(c(=O)oc2c1)CCCC3)NCCCN1CCOCC1	i	0.13
CCOC(=O)Cc1csc(NC(=S)NC(=O)CC(C)C)n1	i	nt
CCCn1nc(C(=O)NNC(=O)CCCOc2ccc(C)cc2)c2ccccc2c1=O	i	0.65

Compound activity from PubChem.
